Sampled rows, rich in hits. Any-hit rate of the full collection: about 5.4%.
CSC inhib: cancer stem cell viability inhibitors, primary screen, luminescence; cancer stem cell-like cells viability; 300,000 compounds, 1.1% hits; inhibition, % at 7.5 µM; in the data active = inhibition above about 75%; tested in HMLE shEcad cells
PP5 primary: PP5 phosphatase inhibitors, primary screen, biochemical, fluorescence | AID 1987, 2009 | inhibition, % at 6.7 µM | 320,000 compounds, 0.18% hits | purified PP5c, OMFP substrate fluorescence | Serine/threonine-protein phosphatase 5 (Homo sapiens), P53041;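 active = inhibition above the campaign's mean inhibition across all tested compounds plus 3 SD, cut at about 9.5% in these data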;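 note: 0% = DMSO only and 100% = 100 µM cantharidin control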
Calb FLC: C. albicans growth inhibition with fluconazole, primary screen, CaCi-2 strain, Alamar Blue fluorescence | C. albicans CaCi-2 (fluconazole-resistant clinical isolate) + fluconazole, 48 h | growth inhibition, % (concentration not given with the values) | 300,000 compounds, 0.57% hits;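 active = growth inhibition above about 58% in most replicates, limit read from the data, passing the limit was not always enough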;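 note: all wells also contain fluconazole at 8 µg/ml as a sub-toxic cotreatment; 0% = median of DMSO wells and 100% = median of geldanamycin control wells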
ALR H2O2 inh: inhibitors of human ALR sulfhydryl oxidase, primary screen, biochemical, H2O2 detection, HRP-luminol luminescence, single point; inhibition, % (concentration not given with the values); 290,000 compounds, 3.8% hits; purified ALR, DTT oxidation; FAD-linked sulfhydryl oxidase ALR (Homo sapiens), P55789;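 active = mean replicate inhibition above about 79%, with every replicate also reaching it, limit read from the data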
Target sequence (P55789 whole entry, looked up): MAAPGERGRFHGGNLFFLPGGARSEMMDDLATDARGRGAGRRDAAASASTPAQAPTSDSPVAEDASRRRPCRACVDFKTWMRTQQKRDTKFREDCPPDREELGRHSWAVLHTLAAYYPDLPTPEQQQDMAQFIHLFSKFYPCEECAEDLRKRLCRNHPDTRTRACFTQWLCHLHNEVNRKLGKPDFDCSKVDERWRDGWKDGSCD
PP1 counter: PP1-alpha phosphatase inhibitors, primary screen, counter-screen for PP5 inhibitor project, biochemical, fluorescence, OMFP substrate, single point; purified PP1alpha; inhibition, % at 6.7 µM; 320,000 compounds, 0.9% hits; AID 2235, 2010;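 active = inhibition above the mean inhibition of all tested compounds plus 3 SD, computed separately for each screening campaign, cut at about 15% in these data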
Target sequence (P62136 whole entry, looked up): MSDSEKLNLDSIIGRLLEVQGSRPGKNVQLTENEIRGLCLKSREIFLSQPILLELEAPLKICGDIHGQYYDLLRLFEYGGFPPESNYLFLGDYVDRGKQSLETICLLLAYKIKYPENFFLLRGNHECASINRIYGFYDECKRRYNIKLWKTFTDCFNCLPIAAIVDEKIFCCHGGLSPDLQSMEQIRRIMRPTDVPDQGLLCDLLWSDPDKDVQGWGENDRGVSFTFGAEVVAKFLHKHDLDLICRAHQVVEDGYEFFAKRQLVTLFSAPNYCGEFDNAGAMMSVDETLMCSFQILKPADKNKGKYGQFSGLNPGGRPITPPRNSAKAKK
PP1 confirm: PP1 phosphatase inhibitors, confirmation, biochemical, fluorescence, OMFP substrate, triplicate; shares compounds with PP1 counter; purified PP1alpha; inhibition, % at 6.7 µM; 1,900 compounds, 52% hits; AID 2358, 2010;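 active = mean PP1 inhibition above a set limit taken from the earlier primary screen, cut at about 15% in these data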
PP5 counter: PP5 phosphatase inhibition by PP1 hits, confirmation, counter-screen for PP1 inhibitor project, biochemical, fluorescence, triplicate; shares compounds with PP1 counter; purified PP5c, OMFP fluorescence; inhibition, % at 6.7 µM; 1,900 compounds, 4% hits;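 active = mean PP5 inhibition over triplicate wells above about 9.5% taken from the earlier PP1 screen, limit read from the data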
Active calls of the source: *.

How did CCC1=NN=C(c2ccc(F)cc2)C(c2c[nH]c3ccccc23)N1O (stereo not drawn) do in these assays?
CSC inhib: -20; PP5 primary: 3; Calb FLC: 12; PP1 counter: 22*; PP1 confirm: -4; PP5 counter: -2

How did O=C(CNC(=O)c1ccc2c(c1)OCO2)Nc1ncccc1O do in these assays?
CSC inhib: -2; PP5 primary: -3; Calb FLC: 3; ALR H2O2 inh: -43; PP1 counter: 1

What do the screens show for `Cc1cccc2sc(NNC(=O)c3ccc(S(=O)(=O)N4CC(C)CC(C)C4)cc3)nc12` (stereo not drawn)?
CSC inhib: 118*; PP5 primary: 3; Calb FLC: -4; ALR H2O2 inh: 0; PP1 counter: 23*; PP1 confirm: 19*; PP5 counter: 0

What do the screens show for `CN(C)/C=C/c1onc(-c2c(F)cccc2Cl)c1C#N`?
CSC inhib: -2; PP5 primary: 1; Calb FLC: -18; ALR H2O2 inh: 7; PP1 counter: -1

How did O=C(O)c1ccc(N/N=C/c2ccnc3ccccc23)cc1 do in these assays?
PP5 primary: 1; Calb FLC: -2; ALR H2O2 inh: 2; PP1 counter: -4

Results for CCCCCCCCCCCCCCCC[n+]1ccc(C(N)=O)cc1 ?
PP5 primary: 5; ALR H2O2 inh: -5; PP1 counter: 41*; PP1 confirm: 25*; PP5 counter: 0

Results for Cc1ccc(-n2nc3c(c2NC(=O)/C=C\c2ccc4c(c2)OCO4)CSC3)cc1 ?
CSC inhib: -11; PP5 primary: 4; Calb FLC: 3; ALR H2O2 inh: 0; PP1 counter: 20*; PP1 confirm: 13; PP5 counter: -2

Results for Cc1cc(N/N=C/c2cccc(Cl)c2)nc(-n2nc(C)cc2C)n1 ?
CSC inhib: 20; PP5 primary: 3; Calb FLC: -12; ALR H2O2 inh: -15; PP1 counter: 18*; PP1 confirm: 23*; PP5 counter: -3

What do the screens show for `Cc1ccc(C)c(CSc2ccc3nnc(-c4ccccn4)n3n2)c1`?
CSC inhib: -8; PP5 primary: 0; Calb FLC: -2; PP1 counter: 22*; PP1 confirm: 13; PP5 counter: -4

What do the screens show for `COc1cc2ccccc2cc1C(=O)Nc1ccc2oc(=O)ccc2c1`?
CSC inhib: 0; PP5 primary: -1; Calb FLC: -2; ALR H2O2 inh: 69; PP1 counter: 24*; PP1 confirm: 11; PP5 counter: -6

What do the screens show for `O=C(NN1CCOCC1)c1cc(-c2cccs2)nc2ccccc12`?
CSC inhib: 5; PP5 primary: 2; Calb FLC: 3; ALR H2O2 inh: 7; PP1 counter: -1

How did CCOc1ccc(NCc2nnc(SCC(=O)Nc3nc(-c4ccccc4)cs3)n2-c2ccccc2)cc1 do in these assays?
CSC inhib: -9; PP5 primary: 2; Calb FLC: -14; ALR H2O2 inh: -31; PP1 counter: 28*; PP1 confirm: 15; PP5 counter: -3

What do the screens show for `CCOC(=O)c1c(NC(=O)C2C3C=CC(C3)C2C(=O)O)sc2c1CCCC2` (stereo not drawn)?
PP5 primary: 0; Calb FLC: 37; ALR H2O2 inh: 20; PP1 counter: 0

Results for COc1cccc(N=Nc2ccc3cccnc3c2O)c1 ?
CSC inhib: 90*; PP5 primary: 4; Calb FLC: 86*; PP1 counter: 31*; PP1 confirm: 25*; PP5 counter: -2

How did COc1cc(O)c2c(=O)c(-c3ccc(O[C@@H]4O[C@H](CO)[C@@H](O)[C@H](O)[C@H]4O)cc3)coc2c1 do in these assays?
CSC inhib: 7; Calb FLC: 4; ALR H2O2 inh: -5

Results for Cc1ccc(S(=O)(=O)N2CCN(c3nc(CN4CCCC4)nc4sc(C)c(C)c34)CC2)cc1 ?
CSC inhib: 8; PP5 primary: -2; ALR H2O2 inh: -4; PP1 counter: 19*; PP1 confirm: 4; PP5 counter: 0

Results for CCOP(=O)(OCC)C(Nc1ccccn1)c1ccccc1 (stereo not drawn) ?
CSC inhib: 5; PP5 primary: -2; Calb FLC: 8; ALR H2O2 inh: 1; PP1 counter: -1

What do the screens show for `Cc1ccc(S(=O)(=O)CC(=O)Nc2ncc([N+](=O)[O-])s2)cc1`?
CSC inhib: 5; PP5 primary: 3; Calb FLC: -4; ALR H2O2 inh: -4; PP1 counter: -2

What do the screens show for `C=C(Cl)COc1ccc2c(CC)cc(=O)oc2c1`?
CSC inhib: 0; PP5 primary: 4; ALR H2O2 inh: -10; PP1 counter: 1

How did CCn1c(=O)c(C(=O)NNC(=O)c2ccccc2Br)c(O)c2ccccc21 do in these assays?
PP5 primary: -1; Calb FLC: 2; PP1 counter: 22*; PP1 confirm: 12; PP5 counter: -4

What do the screens show for `CC1(C)C(=O)OC(c2c3ccccc3cc3ccccc23)C(C)(C)C1=O` (stereo not drawn)?
CSC inhib: 4; PP5 primary: 3; Calb FLC: 16; ALR H2O2 inh: -19; PP1 counter: -6

How did CC(c1nnnn1C(C)(C)C)N(Cc1cccnc1)Cc1ccccc1Cl (stereo not drawn) do in these assays?
CSC inhib: -4; PP5 primary: 3; Calb FLC: -1; ALR H2O2 inh: -15; PP1 counter: 3

What do the screens show for `CC(=O)c1ccc(-n2c(=O)[nH]c(=O)c3c(N)c(C(=O)c4ccc(Cl)cc4)sc32)cc1`?
CSC inhib: 43; PP5 primary: -1; Calb FLC: -4; ALR H2O2 inh: -5; PP1 counter: 40*; PP1 confirm: 28*; PP5 counter: -3

What do the screens show for `Cc1ccc(NC(=O)Cn2nc(C(=O)Nc3ccc(C)cc3)ccc2=O)cc1`?
CSC inhib: -10; PP5 primary: 1; Calb FLC: 18; ALR H2O2 inh: 0; PP1 counter: 21*; PP1 confirm: 22*; PP5 counter: -3
